Reference: PubChem BioAssay (NCI)
The panel holds about 83,000 compounds, 20% with a hit somewhere; the sample as a whole holds those more often.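 The endpoint reported here, percent growth, reads 100 for growth as untreated, 0 for no net growth and -100 for all cells dead.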 A number with no mark means an inactive call. Activity calls are given as the source filed them. How the source made its calls: active means growth percent below 10; inactive means the rest.

Tests used:
Experiment in all cases: NCI-60 one-dose screen, 48 h (100 = growth as untreated, 0 = no growth, -100 = all killed)
Details in all cases: 10 µM
NCI-H23 lung = system: NCI-H23 lung
NCI-H226 lung = system: NCI-H226 lung
NCI-H322M lung = system: NCI-H322M lung
HOP-62 NSCLC = system: HOP-62 NSCLC
NCI-H460 lung = system: NCI-H460 lung
HOP-92 NSCLC = system: HOP-92 NSCLC
NCI-H522 lung = system: NCI-H522 lung
A549/ATCC NSCLC = system: A549/ATCC NSCLC
786-0 renal = system: 786-0 renal
COLO 205 colon = system: COLO 205 colon

SMILES | growth (NCI-H23 lung) | growth (NCI-H226 lung) | growth (NCI-H322M lung) | growth (HOP-62 NSCLC) | growth (NCI-H460 lung) | growth (HOP-92 NSCLC) | growth (NCI-H522 lung) | growth (A549/ATCC NSCLC) | growth (786-0 renal) | growth (COLO 205 colon)
CC(=C(c1ccc(OCCN2CCCCCC2)cc1)c1ccc(OCCN2CCCCCC2)cc1)c1ccc(Cl)cc1 | -96% (active) | -89.8% (active) | -100% (active) | -96.8% (active) | -54.1% (active) | -74.3% (active) | -92.7% (active) | -98.4% (active) | -75.7% (active) | -93% (active)
O=C(NCCCCCCCCCC[P+](c1ccccc1)(c1ccccc1)c1ccccc1)c1ccc(-n2nc(-c3ccccc3O)nc2-c2ccccc2O)cc1 | -66.8% (active) | -58.9% (active) | -91.1% (active) | -64.1% (active) | 8.35% (active) | -74.9% (active) | -78.3% (active) | -51.9% (active) | -64% (active) | -83.1% (active)
CCCn1c(=O)c2[nH]c(-c3ccc(OCc4nc5ccccc5[nH]4)cc3)nc2n(CCC)c1=O | 32.5% | -30.3% (active) | 59.7% | 22.2% | 6.69% (active) | -6.45% (active) | 20.9% | 38.6% | -48.5% (active) | 89.1%
O=C(O)CCCCCCCCCCN1C(=O)/C(=C/c2cnc(-c3ccc(Cl)cc3)s2)SC1=S | 11.8% | 34.8% | 5.41% (active) | 36.3% | 4.44% (active) | -40.9% (active) | -16% (active) | -19.6% (active) | 28.1% | 139%
CC(=C(c1ccc(OCCCN(C)C)cc1)c1ccc(OCCCN(C)C)cc1)c1ccccc1 | -97.9% (active) | -81.5% (active) | -100% (active) | -90.5% (active) | 3.15% (active) | -76.4% (active) | -84.6% (active) | -73.1% (active) | -44% (active) | -85.9% (active)
Cc1ccc(-c2nc3ccc(C(=O)N=Nc4c(O)[nH]c5ccc(Cl)cc45)cc3[nH]2)cc1 | -83.8% (active) | -17.6% (active) | 3.76% (active) | -73.7% (active) | 4.47% (active) | -35.8% (active) | -81.3% (active) | 28% | -42.9% (active) | 3.66% (active)
CS(=O)(=O)Nc1ccc(-c2ccc3c(c2)ncn3-c2ccc(NC(=O)Nc3ccc(Cl)c(C(F)(F)F)c3)cc2)cc1 | -70.3% (active) | -51% (active) | -42.9% (active) | -87.1% (active) | 0.554% (active) | -43.5% (active) | -87.6% (active) | -75.1% (active) | -77.9% (active) | -90.4% (active)
O=C(CSc1nnc(-c2c[nH]c3ccccc23)n1-c1ccccc1)Nc1ccc(C(=O)/C=C/c2cccc([N+](=O)[O-])c2)cc1 | 86.2% | 72.7% | 100% | 98.2% | 99.2% | 104% | 82.1% | 97.2% | 101% | 119%
CCNCCCn1c2c(c3cc(OC)c(OC)cc3c1=O)C(=O)c1cc3c(nc1-2)OCO3 | -27.2% (active) | -79.7% (active) | 35.2% | 11.7% | -24.7% (active) | 44.4% | 35.8% | 21.1% | -71.7% (active) | 25.7%
COC(=O)C[C@](O)(CCCC(C)(C)O)C(=O)O[C@H]1C(OC)=C[C@@]23CCC(=O)N2CCc2cc4c(cc2[C@@H]13)OCO4 | 101% | 79.4% | 112% | 93.1% | 44.3% | 116% | 78.4% | 94.9% | 97.9% | 118%
O=C(Nc1nc2ccccc2s1)c1ccc(Br)cc1 | 74% | 67.4% | 83.4% | 101% | 81.6% | 100% | 75.3% | 84.9% | 99.6% | 107%
Nc1nc(Nc2ccc(Cl)cc2)n(Cc2cccc(Br)c2)n1 | -37.9% (active) | -12.6% (active) | 11.8% | -30.4% (active) | -65.9% (active) | -49.5% (active) | -46.2% (active) | 8.74% (active) | -46.8% (active) | -68.8% (active)
CCOC(=O)CNC(=O)CN(Cc1ccccc1)C(=O)[C@@]1(C)CCC[C@]2(C)[C@H]3C[C@H]4C(C(C)C)=C[C@]3(CC[C@H]21)[C@@H]1C(=O)OC(=O)[C@@H]14 | 46.6% | 71.3% | 106% | 82.8% | 61.1% | 74.6% | 35.6% | 53.9% | 84.7% | 103%
O=C(Cc1ccc2c(c1)CN(C1CCC(=O)NC1=O)C2=O)NCc1cccc2ccccc12 (stereo not given) | 12.7% | 1.96% (active) | -4.15% (active) | -23.1% (active) | 45.7% | -28.3% (active) | -21.4% (active) | 7.72% (active) | -23.6% (active) | -35.7% (active)
COc1cnc2c(c1)C(=O)c1c-2n(CCCNC(C)C)c(=O)c2cc(OC)c(OC)cc12 | 26.9% | 41.4% | 46.5% | 16.7% | 16% | 60.9% | 41.3% | 46.6% | 22.9% | 39.2%
Nc1nc2c(F)c(F)c(F)c(F)c2s1 | 102% | 98.6% | 103% | 92.6% | 107% | 90.5% | 89.5% | 99.4% | 85.1% | 114%
CCOP(=O)(OCC)O[C@H]1CCC(=O)[C@@H]2[C@H]1[C@H]1C[C@@H]3[C@@]4(C)CCCC(C)(C(=O)OC)[C@@H]4CC[C@@]23C=C1C(C)C (stereo not given in full) | 50.3% | 48.9% | 102% | 76.8% | 66.4% | 46.8% | 31.6% | 49.7% | 63.3% | 47.6%
O=C(Cn1cc(CSc2nnc3oc4ccccc4n23)nn1)Nc1ccc(Br)cc1 | 62.7% | 45.2% | 86.9% | 38.5% | 101% | 32% | 79.5% | 76.5% | 69.6% | 103%
O=C(Cn1cc(CSc2nnc3oc4ccccc4n23)nn1)Nc1cccc(Cl)c1 | 60.2% | 65% | 84.1% | 72.9% | 91.1% | 52.1% | 47.6% | 62.9% | 93.3% | 97.8%
CC(C)(C)Nc1nc2cc(Cl)c(Cl)cc2nc1S(C)(=O)=O | -63.6% (active) | -83% (active) | 98% | 88.1% | 73.1% | -5.25% (active) | -80.6% (active) | 94.1% | 44% | 31.2%
O=C(CNc1nc(-c2ccccc2)cs1)Nc1cccc([N+](=O)[O-])c1 | -92.5% (active) | -42.5% (active) | -71.4% (active) | -76.2% (active) | 4.92% (active) | -49.2% (active) | -83.2% (active) | -72.7% (active) | -85.1% (active) | -64.1% (active)
C#CCNC(=O)[C@]12CCC(C)(C)C[C@H]1C1=CC[C@@H]3[C@@](C)(CCC#N)[C@H](C(=C)C)CC[C@@]3(C)[C@]1(C)CC2 | 58.2% | 76.5% | 77.1% | 68.5% | 66.9% | 26.4% | 64.5% | 40.1% | 74.6% | 68%
